Test results published in PubChem BioAssay (NCATS).
Records with an inconclusive call do not appear. Calls of active or inactive are those of the source. The call rests on the fitted dose curve; in most records, active means well fitted inhibition curve with a large enough effect; inconclusive means small, poorly fitted or top-dose-only effect; inactive means no such curve, though single readings can be large or run the other way.

Target: Rap guanine nucleotide exchange factor 3 (Homo sapiens) (UniProt O95398)
Sequence (O95398 whole entry, looked up): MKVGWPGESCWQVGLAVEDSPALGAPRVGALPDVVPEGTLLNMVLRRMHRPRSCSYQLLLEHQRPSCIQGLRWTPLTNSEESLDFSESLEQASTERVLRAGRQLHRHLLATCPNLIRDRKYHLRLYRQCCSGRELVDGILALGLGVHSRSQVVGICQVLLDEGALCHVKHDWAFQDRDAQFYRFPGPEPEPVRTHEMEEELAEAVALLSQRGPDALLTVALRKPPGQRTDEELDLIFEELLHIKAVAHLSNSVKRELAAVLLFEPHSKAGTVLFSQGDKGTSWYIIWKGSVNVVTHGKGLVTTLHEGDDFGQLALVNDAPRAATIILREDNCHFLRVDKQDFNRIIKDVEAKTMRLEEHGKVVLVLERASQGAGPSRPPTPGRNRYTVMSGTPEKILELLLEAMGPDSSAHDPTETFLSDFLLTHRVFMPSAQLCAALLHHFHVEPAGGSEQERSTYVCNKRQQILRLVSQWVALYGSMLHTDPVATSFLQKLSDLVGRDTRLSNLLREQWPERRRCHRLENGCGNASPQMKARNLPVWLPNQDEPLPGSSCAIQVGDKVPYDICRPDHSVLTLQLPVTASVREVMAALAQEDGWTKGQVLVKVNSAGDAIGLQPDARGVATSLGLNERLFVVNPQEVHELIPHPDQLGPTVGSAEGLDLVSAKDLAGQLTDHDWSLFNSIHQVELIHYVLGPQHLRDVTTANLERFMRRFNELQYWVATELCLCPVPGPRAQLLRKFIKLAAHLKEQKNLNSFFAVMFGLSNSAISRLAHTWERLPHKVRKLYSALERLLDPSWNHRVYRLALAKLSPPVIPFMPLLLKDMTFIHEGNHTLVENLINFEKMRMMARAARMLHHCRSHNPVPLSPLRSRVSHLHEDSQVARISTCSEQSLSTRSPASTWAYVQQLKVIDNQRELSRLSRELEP
Test: Confirmatory qHTS for antagonist of cAMP-regulated guanine nucleotide exchange factor 3 (EPAC1) (AID 1645880); further: nearly all actives have a fitted effect of over 55% in size
Conditions: EPAC1 Rap1B-BODIPY-GDP exchange, fluorescence; series mostly up to 115 µM
Outline: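 Nucleotide exchange uses 100 nM EPAC1, 250 nM RAP1B-BODIPY-GDP and 50 uM GDP, with compounds in a concentration-titration series. After 5 min at room temperature, fluorescence (480 nm ex/540 nm em) is read every 5 min for 30 min. Data are normalized to control ATA and DMSO.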
Potency means the concentration at half of the fitted maximal effect.

Potency, active:
O=C(/C=C/c1ccccc1)c1cc(Br)ccc(=O)c1O 12 µM

Potency, inactive:
CCOC(=O)C1CCCN(c2cc(=O)n(C3CCCCC3)c(=O)[nH]2)C1 (stereo not drawn), Cc1cccc(C)c1OCC(=O)N(Cc1ccco1)Cc1ccco1, Cc1ccc(C)n1-c1c(C(=O)NCCC(C)C)sc2ncccc12, CN(C)c1ccc(/C=C/C=C/c2ccnc3ccccc23)cc1, Nc1ccn(C2C=CC(CO)O2)c(=O)n1 (stereo not drawn), COc1ccccc1CNC(=O)CSc1ccc(-c2cccs2)nn1, COc1ccccc1N1CCN(c2ccc3c(c2)S(=O)(=O)c2cccc(C(=O)NCC4CC4)c2C3=O)CC1, O=C(NCCN1CCCC1)C(c1ccccc1)c1ccccc1, COc1cc2c3nnc(-c4ccccc4)c-3cn(Cc3ccc(F)cc3)c2cc1OC, COc1ccc(C(=O)NC2CCCc3ccccc32)c(OC)c1OC (stereo not drawn), CCc1ccccc1NC(=O)CCC(=O)N1CCN(C(C)=O)CC1, O=C(C[n+]1cccc2cc(Cl)ccc21)c1ccc(Br)cc1, Cn1cccc1-c1cc(C(=O)N/N=C/c2ccc(F)cc2)[nH]n1, O=C(C[N+]12CN3CN(CN(C3)C1)C2)c1ccc(I)cc1, CC(C)CC1C(=O)N(Cc2cn(CCC3OCCCO3)nn2)CCS(=O)(=O)N1Cc1ccc(-c2ccc(F)cc2)cc1 (stereo not drawn), O=C1C[C@H]2C=CCc3cccc(c32)CN1Cc1ccc(Cl)cc1, COC(=O)c1cn(C(=O)c2ccc(OC)cc2)c2ccccc12
